PLK1 PBD inh: inhibitors of human PLK1 polo-box domain binding; Plk1 PBD binding of FITC phosphopeptide, fluorescence polarization; Potency, µM, actives largely listed as inhibitors; hit rate 2.8% among 360,000; AID 720504; further: series mostly up to about 57 µM; nearly all actives have a fitted effect of over 65% in size
BAZ2B block: blocks human BAZ2B. Q9UIF8. AlphaScreen BAZ2B-H3K14Ac peptide displacement. Potency, µM (series often up to 114 µM), most hits filed as inhibitors. hit rate 4.4% among 360,000. AID 504333; further: nearly all actives have a fitted effect of over 60% in size
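Protein-peptide AlphaScreen: BAZ2B 50 nM, b-H3K14Ac 50 nM, 1x PBS pH 7.4 + 0.01% Tween-20. Preincubation 30 min RT; cpd 30 min RT (top 110 uM); beads 20 min RT, light-protected.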
JMJD2A Tudor: inhibitors of human JMJD2A Tudor domain; AlphaScreen JMJD2A-Tudor / H3K4me3 peptide binding; Potency, µM (series often up to 114 µM), usual class: inhibitors; hit rate 4.4% among 390,000; AID 504339; further: nearly all actives have a fitted effect of over 50% in size
HP1b binding inh: HP1-beta chromodomain-methylated histone interaction inhibition; P83916; AlphaScreen HP1-beta / biotin-H3K9me3 peptide binding; hit rate 0.56% among 390,000; Potency, µM (highest dose often 114 µM), hits mostly inhibitors; further: nearly all actives have a fitted effect of over 70% in size
Target sequence (P83916 whole entry, looked up): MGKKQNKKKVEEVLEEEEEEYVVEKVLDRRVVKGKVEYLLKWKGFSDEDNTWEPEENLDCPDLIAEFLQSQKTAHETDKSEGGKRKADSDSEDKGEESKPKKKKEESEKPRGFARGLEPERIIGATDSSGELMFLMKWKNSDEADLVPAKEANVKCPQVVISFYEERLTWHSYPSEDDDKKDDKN
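Compound inhibition of the preformed complex between 50 nM HP1-beta and 50 nM biotinylated H3K9me3 peptide was read by AlphaScreen. Buffer was PBS pH 7.4 with 0.01% Tween-20. Incubations ran 30 min at room temperature, with 10 ug/mL donor/acceptor beads.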
L3MBTL1 inh: blocks human L3MBTL1; AlphaScreen L3MBTL1–H3K9me1 peptide binding; AID 485360; Potency, µM (titrated, usually from 57.1 µM), actives largely listed as inhibitors; hit rate 0.66% among 230,000; further: nearly all actives have a fitted effect of over 60% in size
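AlphaScreen proximity signal between nickel-chelate acceptor and streptavidin donor beads (final 10 ug/mL) reports binding of 50 nM L3MBTL1 to 75 nM biotin-H3 K9me1 peptide; complex incubated with compounds 30 min at room temperature; cefsulodin titration as control.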
VDR inh: inhibitors of human vitamin D receptor. hit rate 0.93% among 400,000. VDR-SRC2-3 peptide fluorescence polarization, 2 h. P11473. Potency, µM, hits mostly inhibitors. AID 504847
Target sequence (P11473 whole entry, looked up): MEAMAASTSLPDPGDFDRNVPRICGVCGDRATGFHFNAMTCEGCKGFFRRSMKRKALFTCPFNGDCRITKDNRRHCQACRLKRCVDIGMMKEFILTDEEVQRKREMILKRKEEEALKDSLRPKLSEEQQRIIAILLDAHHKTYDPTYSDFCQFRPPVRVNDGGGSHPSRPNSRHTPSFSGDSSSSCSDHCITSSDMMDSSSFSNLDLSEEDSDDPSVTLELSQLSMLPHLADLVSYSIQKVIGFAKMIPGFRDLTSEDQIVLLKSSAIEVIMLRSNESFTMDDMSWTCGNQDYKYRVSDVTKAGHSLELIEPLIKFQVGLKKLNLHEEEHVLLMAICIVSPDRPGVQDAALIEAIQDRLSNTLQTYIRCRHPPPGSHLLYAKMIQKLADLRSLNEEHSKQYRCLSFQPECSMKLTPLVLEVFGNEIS
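Measured by FP: displacement of SRC2-3 coactivator peptide from VDR by library compounds, following a two-hour ambient incubation.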
A number is an active result; . = inactive; ? = inconclusive; / = no result shown; [ ] = another dose, or the depositor's remark. A selection: hits, their analogues and other compounds. The true share with any hit is near 6.9%. The call rests on the fitted dose curve; in most records, active means well fitted curve in the direction sought with a large enough effect; inconclusive means small, poorly fitted or top-dose-only effect, or another doubt; inactive means no such curve, though single readings can be large; an effect the other way counts as inactive or inconclusive.

SMILES	PLK1 PBD inh	BAZ2B block	JMJD2A Tudor	HP1b binding inh	L3MBTL1 inh	VDR inh
O=c1[nH][nH]c(=S)n1C1CCCCC1	3µM	25µM	2.5µM	3.5µM	.	35µM
Cc1ccc(Nc2c(-c3c[nH]c4ccccc34)nc3ccccn23)cc1	/	18µM	22µM	?	/	.
CCN(CC)c1ccc(NC(=O)COC(=O)COc2ccccc2[N+](=O)[O-])cc1	.	45µM	32µM	.	.	.
COc1cccc(CN2CCCC(C(=O)c3ccc4c(c3)OCO4)C2)c1OC (stereo not drawn)	.	.	.	.	.	.
Cn1c(O)c(N=NC(=O)c2ccccc2O)c2ccccc21	3.4µM	.	?	?	.	?
O=C(CNC(=O)c1ccccc1)Oc1cccc(Cl)c1	7.5µM	/	.	.	/	.
O=C1CCOc2cc(OCc3ccccc3)ccc21	.	.	.	.	.	.
CCN(CC)C(=O)CSc1nc(N)c(C#N)c(-c2cccs2)c1C#N	.	.	.	.	.	.
NC(N)=NCCC[C@@H](N)C(=O)O	/	/	/	/	/	.
O=C(COc1ccc2ccccc2c1)Nc1cccc(C(=O)Nc2ccccc2C(=O)O)c1	23.8µM	.	?	.	.	.
Cc1cc(OCC(=O)N2CCc3ccccc3C2)c(C)cc1Br	19µM	.	?	.	.	.
CN(C)c1ccc(P(=O)(OC2CCCCC2)C(O)c2cccnc2)cc1 (stereo not drawn)	.	.	.	.	.	.
Cc1ccc2nc(-c3c[nH]c4ccccc34)c(Nc3ccccc3C)n2c1	/	.	.	.	/	.
CC(Sc1nc(N)c2c3c(sc2n1)CSC(C)(C)C3)C(=O)Nc1ccccc1 (stereo not drawn)	8.4µM	.	11µM	?	.	40µM
CCOc1ccc(S(=O)(=O)NC2CCCCC2C)cc1 (stereo not drawn)	.	/	.	.	/	.
C#CCOCCOCCOCCNc1nc(N2CCN(C(=O)CCCCCCCCCCNC(=O)[C@@H](CCSC)n3cc(CCO)nn3)CC2)nc(N2CCN(C(=O)CCCCCCCCCCNC(=O)[C@H]([C@@H](C)CC)n3cc(CCCCCN)nn3)CC2)n1	.	?	56µM	?	.	.
COC(=O)CN1C(=O)N/C(=C/c2ccc(C)o2)C1=O	.	.	.	.	/	.
COc1ccc(NC(=O)CSc2nn3c(=O)c(C)nnc3s2)cc1	.	.	?	.	/	.
Cc1ccc(S(=O)(=O)CCc2nc3ccccc3s2)cc1C	.	.	.	.	/	.
C#CCOCCOCCOCCNc1nc(N2CCN(C(=O)CCCCCCCCCCNC(=O)Cn3cc(C[C@@H](C)O)nn3)CC2)nc(N2CCN(C(=O)CCCCCCCCCCNC(=O)[C@H](CCCCN)n3cc(C[C@@H](C)CC)nn3)CC2)n1	.	?	79µM	?	.	.
COc1ccc(-c2n[nH]c3c2C(c2ccc(Cl)cc2Cl)NC3=O)cc1 (stereo not drawn)	/	/	?	.	/	.
CCC1CCCCN1CC(C)(C)NS(=O)(=O)c1ccccc1 (stereo not drawn)	.	?	4.47µM	?	.	.
CCOC(=O)C1CCN(S(=O)(=O)c2ccc(CC)cc2)CC1	8.4µM	.	40µM	.	.	40µM
COc1cc(C(=O)NCc2nc3cccnc3n2Cc2ccc(C)cc2)cc(OC)c1OC	/	.	.	.	/	.
CCc1c(C)sc2c1CCN(Cc1ccccc1F)C2c1ccccc1 (stereo not drawn)	/	.	.	?	/	.
SMILES	PLK1 PBD inh	BAZ2B block	JMJD2A Tudor	HP1b binding inh	L3MBTL1 inh	VDR inh
Cc1ccc(NS(=O)(=O)c2ccc(NC(=O)c3ccccc3C(=O)O)cc2)c(C)c1	.	/	.	.	/	.
CN(C)Cc1ccccc1-c1cc(N(C)C)ncn1	/	/	/	/	/	.
COc1cc(C(CCN2CCN(c3ccccc3)CC2)c2c(OC)cc(OC)c3c(C)cc(=O)oc23)cc(OC)c1OC (stereo not drawn)	.	?	?	.	/	.
Cc1nc(-c2cccc(S(=O)(=O)N3CCOCC3)c2)cs1	9.47µM	.	.	.	.	?
O=C(CSc1nc2ccccc2c(=O)n1CC1CCCO1)NCc1ccc2c(c1)OCO2 (stereo not drawn)	27µM	.	?	.	/	.
CC(NC(=O)NCCCn1ccnc1)(C(F)(F)F)C(F)(F)F	.	.	.	.	.	.
CCC(=O)Nc1nc(C)c(-c2csc(Nc3ccc(C(=O)O)cc3)n2)s1	?	.	.	.	/	.
Cc1ccc2nc(N/N=C/c3ccco3)cc(C)c2c1	.	45µM	?	.	.	.
COc1ccc(C(=O)/C=C/c2ccc(N3CCCCC3)c([N+](=O)[O-])c2)c(OC)c1	.	8.9µM	10µM	16µM	?	?
Cc1cc(C)cc(NC(=O)Cn2c3ncccc3c(=O)n2-c2ccc(C)c(C)c2)c1	/	.	.	.	/	.
C=C1CCN(C(Cc2ccccc2)C(=O)NCc2ccccc2)S(=O)(=O)c2ccccc21 (stereo not drawn)	/	/	.	.	/	.
CNc1ncncc1-c1ccc(C(=O)N(C)C)cc1	/	/	/	/	/	.
CC12COC3(P(=O)(c4ccccc4)c4ccccc4)CC1CCC23CP(=O)(c1ccccc1)c1ccccc1 (stereo not drawn)	.	71µM	.	.	.	.
NC(=O)c1c(NC(=O)CSc2nnc(-c3ccco3)n2-c2ccccc2)sc2c1CCC2	?	50µM	?	?	10µM	.
O=C(CCNc1n[nH]c(=O)[nH]c1=O)N/N=C\c1cccc(OCc2ccccc2)c1	.	.	.	.	.	.
O=C(c1ccncc1)N1CCC2(CCCN(Cc3nccs3)C2)CC1	/	/	/	/	/	.
C=CCN(CC=C)CCOc1ccccc1	.	56µM	3.5µM	.	.	.
CCCN(CC(=O)Nc1ccccc1C)C(=O)COC(=O)CSc1ccc([N+](=O)[O-])cc1	19µM	.	.	.	.	?
COC(=O)c1ccc(-c2nc(O)c(C)s2)cc1	7.52µM	?	.	?	.	79.4µM
NC(=O)CCC(NS(=O)(=O)c1ccc(Cl)cc1)C(=O)NCc1ccc(Cl)cc1 (stereo not drawn)	.	.	.	.	.	.
CCCC(C)c1nnc(NC(=O)C2CCCO2)s1 (stereo not drawn)	30µM	.	.	.	.[11.4 µM]	.
CC(=O)N1C(=O)/C(=C2\SC(=S)N(NS(=O)(=O)c3ccc(C)cc3)C2=O)c2ccccc21	17µM	?	?	.	.	.
CS(=O)(=O)Nc1cccc(-c2nccc(NCc3ccccc3)n2)c1	/	/	/	/	/	.
COc1cccc(N=Nc2ccc3ccccc3c2O)c1	.	1.58µM	2.82µM	?	.	.
O=C(/C=C/c1ccc2ccccc2n1)c1cc(Cl)ccc1O	?	70.8µM	?	.	/	.
SMILES	PLK1 PBD inh	BAZ2B block	JMJD2A Tudor	HP1b binding inh	L3MBTL1 inh	VDR inh
COCCCn1c(=O)c2sccc2n2c(CCCC(=O)Nc3cccc(C(F)(F)F)c3)nnc12	/	.	.	.	/	.
CN(C)S(=O)(=O)c1cccc(NC(=S)NC2CCCCC2)c1	.	.	.	.	.	.
CC1(C)CC(=O)c2cc(-c3nc(-c4ccc(Br)cc4)cs3)c(=O)n(-c3ccccc3)c2C1	/	.	.	.	/	.
CCCn1c(SCC(=O)N2CCCCC2)nnc1C(C)C	10.6µM	.	25.1µM	?	.	79.4µM
C(#Cc1ccccc1)CN1CCN(c2ccccn2)CC1	.	50µM	?	.	.	.
O=C(NCC1CCN(c2ccc(S(=O)(=O)N3CCOCC3)cc2)CC1)c1cccc(Cl)c1	.	56.2µM	.	.	/	.
